Shown are actives, neighbours in structure and some others; about 2% of the full set was active somewhere.
Shn3 inh set2 = reduces Shn3 3'UTR luciferase signal in osteoblasts | Clone20 osteoblast Shn3 3'UTR firefly luciferase, 24 h | inhibition, % at 12.5 µM | 360,000 compounds, 0.52% hits | AID 588674;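 active = mean inhibition of at least 75% with every replicate also reaching 75%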;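 note: 0% = median of neutral control wells and 100% = pilot-screen positive control compound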
LGR2 antag = inhibitors of bursicon-induced Drosophila LGR2 receptor cAMP signaling | HEK293 LGR2, CRE-luciferase, bursicon-stimulated, 4 h | inhibition, % at 9.99 µM | 380,000 compounds, 0.35% hits | AID 720647;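 active = drop in luminescence signal, shown as inhibition above about 50% in the replicate tests, limit read from the data, passing the limit was not always enough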;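 note: agonist challenge used bursicon conditioned medium at about half maximal strength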
CF NFkB inh = cystic fibrosis NF-kB activation inhibition | KKLEB NF-kB-GFP reporter, PAF-induced, GFP fluorescence overnight | inhibition, % at 5 µM | 360,000 compounds, 0.86% hits;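 active = at least 50% inhibition at 5 µM, scaled per plate between neutral and stimulator controls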;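 note: PAF is a Pseudomonas aeruginosa culture filtrate used as stimulus; plate controls were PAF-stimulated DMSO wells for no effect and unstimulated DMSO wells for full effect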
EWS-Fli block = blocks EWS/Fli oncoprotein-driven transcription; A673 NR0B1-luciferase reporter, viability-normalised; inhibition, % at 12.6 µM; 350,000 compounds, 0.67% hits;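 active = mean inhibition of at least 50% after viability correction, with every replicate also passing that limit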;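 note: firefly luciferase signal divided by Alamar Blue viability fluorescence both relative to DMSO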
PAX8 inh HTS = lowers PAX8-driven luciferase in RMG-I cells; RMG-I TPO-luciferase reporter, SteadyGlo, 24 h; inhibition, % at 12.6 µM; 360,000 compounds, 1.2% hits;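 active = mean replicate inhibition at least 60% with every replicate also reaching 60%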;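 note: luciferase light reporting Pax8 driven TPO promoter activity; plate controls were median of neutral control wells for no effect and mitoxantrone controls for full effect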
KKLEB cytotox = CF airway cell cytotoxicity counter-screen. KKLEB CF airway cells viability, ATPlite luminescence, overnight; hits give low values; cells stimulated with P. aeruginosa culture filtrate. 360,000 compounds, 0.36% hits. AID 602141. activity change (cytotoxicity), % at 5 µM;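 active = corrected activity change at or below -50% at 5 µM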
* marks the source's active call; other numbers are inactive results; nt = no result given.

SMILES	Shn3 inh set2	LGR2 antag	CF NFkB inh	EWS-Fli block	PAX8 inh HTS	KKLEB cytotox
C[n+]1ccc(-c2ccccc2)c2ccccc21	14	-13	3	17	-4	-5
Cc1ccc(OC(=O)N(C)C[C@H]2OCc3ccccc3-c3c(n(C)c4ccccc34)C(=O)N([C@H](C)CO)C[C@@H]2C)cc1	nt	19	nt	3	46	nt
CC(C)[C@H]1C(=O)O[C@H](C(C)C)C(=O)N(C)[C@@H](C(C)C)C(=O)O[C@H](C(C)C)C(=O)N(C)[C@@H](C(C)C)C(=O)O[C@H](C(C)C)C(=O)N1C	90*	nt	33	nt	nt	1
CCCCCCCSc1cc(OC)c(CCNC)cc1OC	94*	nt	29	nt	nt	-22
COC(=O)C[C@@H]1CC[C@H]2NC[C@H](O)COC[C@@H]2O1	nt	5	nt	0	-8	nt
O=C(O)[C@@H]1[C@@H](CO)[C@@H]2Cn3c(ccc(-c4ccccc4)c3=O)[C@H]1N2CC1CCCCC1	nt	1	nt	-4	-8	nt
O=c1[nH]c2ccccc2n1C1CCN(C(c2ccnc3ccccc23)c2nnnn2-c2ccc3c(c2)OCCO3)CC1 (stereo unspecified)	3	9	77*	1	77*	-70*
C[CH2][Hg][S]c1ccccc1C(=O)O	98*	96*	86*	47	109*	-89*
CCC1(OC(=O)CN)C(=O)OCc2c1cc1n(c2=O)Cc2cc3ccccc3nc2-1 (stereo unspecified)	2	96*	79*	nt	nt	-34
CC1=CC2OC3CC4OC(=O)C=CC=CC(C(C)O)OCC(O)C(C)CC(=O)OCC2(CC1O)C4(C)C31CO1 (stereo unspecified)	93*	107*	86*	51*	nt	-52*
CC=Cc1ccc2n(c1=O)C[C@@H]1[C@@H](CO)[C@H](C(=O)N(C)C)[C@H]2N1C (mixture of isomers)	nt	-20	nt	-6	nt	nt
CCCc1nc2ccc(Br)cc2c(=O)n1-c1ccc([N+](=O)[O-])c(C(F)(F)F)c1	93*	28	43	nt	93*	-21
C1=C(c2c[nH]c3ccccc23)CCN(Cc2ccccc2)C1	34	15	-3	26	64*	9
CC1=CC2OC3CC4OC(=O)C=CC=CC(=O)OCCC(C)C(O)C(=O)OCC2(CC1O)C4(C)C31CO1 (stereo unspecified)	89*	nt	84*	nt	nt	-44
Cc1nn(Cc2ccc(Cl)cc2Cl)c(Cl)c1C(=O)O	-2	-11	1	-4	-11	-4
CCCN1[C@@H]2Cn3c(ccc(-c4cccc(OC)c4)c3=O)[C@H]1[C@@H](C(=O)OC)[C@@H]2CO	nt	-1	nt	4	nt	nt
CN(C)c1ccc(/C=C/C=C/c2sc3ccccc3[n+]2C)cc1	nt	27	22	48	84*	-9
COC(=O)[C@@H]1[C@@H](CO)[C@@H]2Cn3c(ccc(C4=CCCC4)c3=O)[C@H]1N2Cc1ccccn1	nt	12	nt	-8	nt	nt
COc1ccc(-[n+]2c(-c3ccccc3)cc(-c3ccccc3)cc2-c2ccccc2)cc1	nt	-2	nt	49	92*	nt
Cc1ccccc1-c1ccc([C@H]2[C@@H](CO)N3CCCCN(C(=O)Cc4ccccn4)C[C@H]23)cc1	nt	-7	nt	10	-17	nt
COc1ccc(C#Cc2ccc([C@H]3[C@@H](CO)N4CCCCN(C(=O)Cc5ccccc5)C[C@H]34)cc2)cc1	nt	-15	nt	15	-15	nt
O=c1[nH]c(=O)n(Cc2ccccc2Cl)c(O)c1/C=C1/C=CC=N1	10	-4	39	60*	29	-16
CCOC(=O)[C@]12Cc3cc(OC)ccc3[C@H]1N(Cc1ccccc1)C(=O)c1ccccc12	-8	12	6	5	16	6
COc1ccc(-c2ccc3n(c2=O)C[C@@H]2[C@@H](CO)[C@H](C(=O)O)[C@H]3N2C(=O)c2ccccc2F)cc1	nt	1	nt	-5	nt	nt
Nc1ncnc2c1ccn2[C@@H]1O[C@H](CO)[C@@H](O)[C@H]1O	96*	93*	87*	56*	nt	-97*
SMILES	Shn3 inh set2	LGR2 antag	CF NFkB inh	EWS-Fli block	PAX8 inh HTS	KKLEB cytotox
O=C(Cc1cccnc1)N1CCCCN2[C@H](C1)[C@H](c1ccc(C#CC3CCCC3)cc1)[C@@H]2CO	nt	11	nt	14	92*	nt
CC1=C(N2CC2)C(=O)C(CO)=C(N2CC2)C1=O	96*	0	97*	28	118*	-104*
CC=Cc1ccc2n(c1=O)C[C@@H]1[C@@H](CO)[C@H](C(=O)O)[C@H]2N1S(=O)(=O)c1ccccc1F (mixture of isomers)	nt	-13	nt	-7	-8	nt
C=CCn1c(O)c(/C=C2/C=CC=N2)c(=O)[nH]c1=O	0	-1	6	-9	-5	-12
CC(C)COC(=O)c1ccccc1C(=O)OCC(C)C	2	3	7	-7	nt	8
N#Cc1cccc(-c2ccc([C@@H]3[C@@H](CO)N4CCCCN(C(=O)Cc5cccnc5)C[C@H]34)cc2)c1	nt	-12	nt	-6	-8	nt
COC(=O)[C@H]1[C@H](CO)[C@H]2Cn3c(ccc(/C=C/c4ccccc4)c3=O)[C@@H]1N2CC1CCCC1	nt	11	nt	2	22	nt
Cc1ccc(OC(=O)N(C)C[C@@H]2OCc3ccccc3-c3c(n(C)c4ccccc34)C(=O)N([C@@H](C)CO)C[C@@H]2C)cc1	nt	22	nt	-1	0	nt
O=C(Cc1ccccc1)N1CC2(C1)[C@@H](c1ccccc1)[C@@H](CO)N2Cc1cccc(F)c1	nt	4	nt	2	15	nt
COC(=O)[C@@H]1[C@@H](CO)[C@@H]2Cn3c(ccc(-c4ccccc4OC)c3=O)[C@H]1N2Cc1ccccc1	nt	7	nt	3	nt	nt
CCC(C)C1NC(=O)C(NC(=O)C(CC(C)C)N(C)C(=O)C2CCCN2C(=O)C(C)O)C(C)OC(=O)C(Cc2ccc(OC)cc2)N(C)C(=O)C2CCCN2C(=O)C(CC(C)C)NC(=O)[C@H](C)C(=O)[C@H](C(C)C)OC(=O)CC1O (stereo partly specified)	99*	101*	94*	72*	95*	-70*
COc1ccc(CC2NCC(O)C2OC(C)=O)cc1 (stereo unspecified)	97*	nt	80*	59*	nt	-45
COC(=O)C(O)(c1ccc(NC(=S)NC(=O)c2ccc(Cl)cc2Cl)cc1)C(F)(F)F (stereo unspecified)	20	0	5	-5	84*	4
N#Cc1ccc(-c2ccc([C@H]3[C@H](CO)N4CCCCN(C(=O)Cc5ccccc5)C[C@@H]34)cc2)cc1	nt	6	nt	0	5	nt

Source: PubChem BioAssay (several laboratories)
